Experimental data reported in PubChem BioAssay (NCI).
This is part of a sample that, as a whole, favours compounds with a hit. Of some 79,000 tested, about 15% had one in any assay. Active and inactive are the calls of the source. Cut-off read from the data, not from the text of the source: active = growth inhibition above about 70%; inactive = the rest.

Key:
[1] = NCI Yeast Anticancer Drug Screen. Data for the rad52 strain (AID 147);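 note: 0% = growth of vehicle-treated control cultures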; conditions: S. cerevisiae rad52 mutant growth inhibition, hits give high values
Procedure, shortened: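 Vehicle-treated cultures served as the reference for growth inhibition of compound-exposed yeast bearing a DNA repair mutation.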

[2] = NCI Yeast Anticancer Drug Screen. Data for the wt1 strain (AID 149);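 note: 0% = growth of vehicle-treated wt1 cultures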; conditions: S. cerevisiae wt1 strain (SPY 50644) growth inhibition, hits give high values
Procedure, shortened: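 Measured: growth of wt1 yeast under compound versus vehicle treatment, reported as inhibition.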

[3] = NCI Yeast Anticancer Drug Screen. Data for the rad50EPP+ strain (AID 151);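 note: 0% = growth of vehicle-treated control cultures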; conditions: S. cerevisiae rad50 mutant strain, hits give high values
Procedure, shortened: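 In this screen, rad50EPP+ yeast were exposed to compounds. Growth inhibition was scored against vehicle-treated controls.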

[4] = NCI Yeast Anticancer Drug Screen. Data for the rad50 strain (AID 155);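 note: 0% = growth of vehicle-only cultures of the same strain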; conditions: S. cerevisiae rad50 strain growth inhibition, hits give high values
Procedure, shortened: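 Growth of the mutant yeast was measured after compound exposure and referenced to vehicle-treated cultures.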

[5] = NCI Yeast Anticancer Drug Screen. Data for the mec2-1 strain (AID 157); conditions: S. cerevisiae mec2-1 strain, hits give high values
Procedure, shortened: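 Vehicle-treated cultures served as reference for growth inhibition of compound-exposed mec2-1 yeast.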

[6] = NCI Yeast Anticancer Drug Screen. Data for the rad14 strain (AID 159);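 note: 0% = growth of vehicle-treated control cultures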; conditions: S. cerevisiae rad14 strain growth inhibition, hits give high values
Procedure, shortened: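 Here, inhibition of yeast growth was measured after compound exposure, using a strain with a genetic defect in DNA damage repair and vehicle-treated cultures as the reference.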

[7] = NCI Yeast Anticancer Drug Screen. Data for the sgs1 mgt1 strain (AID 161);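 note: 0% = growth of cultures given vehicle only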; conditions: S. cerevisiae sgs1 mgt1 strain, hits give high values
Procedure, shortened: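 Mutant yeast exposed to compound; growth scored against vehicle-only wells.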

[8] = NCI Yeast Anticancer Drug Screen. Data for the CLN2oe strain (AID 163);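 note: 0% = growth of vehicle-only control cultures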; conditions: S. cerevisiae CLN2oe strain, hits give high values
Procedure, shortened: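 Inhibition relative to vehicle-treated yeast is reported. Cells: strain with genetic alteration in cell-cycle control, grown with compound.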

[9] = NCI Yeast Anticancer Drug Screen. Data for the cln2 rad14 strain (AID 165);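 note: 0% = growth equal to vehicle treated cultures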; conditions: S. cerevisiae cln2 rad14 strain, hits give high values
Procedure, shortened: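 Each compound was tested on cln2 rad14 yeast. Inhibition of growth was calculated against vehicle-exposed controls.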

[10] = NCI Yeast Anticancer Drug Screen. Data for the bub3 strain (AID 167); conditions: S. cerevisiae bub3 mutant strain, hits give high values
Procedure, shortened: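 Whole-cell yeast assay. The mutant strain was incubated with compounds, and growth inhibition was determined by comparison with vehicle-treated cells.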

[11] = NCI Yeast Anticancer Drug Screen. Data for the wt2 strain (AID 169);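 note: 0% = growth of vehicle-treated yeast cultures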; conditions: S. cerevisiae wt2 strain growth inhibition, hits give high values
Procedure, shortened: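 Inhibition of yeast growth was determined after compound treatment, normalised to controls receiving only vehicle.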

[12] = NCI Yeast Anticancer Drug Screen. Data for the mlh1 strain (AID 171);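 note: 0% = growth of vehicle-treated control cultures of the same strain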; conditions: S. cerevisiae mlh1 strain growth inhibition, hits give high values
Procedure, shortened: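 Vehicle-normalised growth inhibition of a repair- or checkpoint-altered yeast strain following compound treatment.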

[13] = NCI Yeast Anticancer Drug Screen. Data for the sgs1 strain (AID 173);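 note: 0% = growth of vehicle-only control cultures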; conditions: S. cerevisiae sgs1 mutant, hits give high values
Procedure, shortened: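 Screen format: yeast with repair or checkpoint alterations, compound exposure, growth read relative to vehicle.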

[14] = NCI Yeast Anticancer Drug Screen. Data for the mlh1 rad18 strain (AID 175); conditions: S. cerevisiae mlh1 rad18 strain growth inhibition, hits give high values
Procedure, shortened: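 Vehicle-treated cultures served as the reference for growth inhibition in a yeast strain carrying DNA damage repair alterations exposed to each compound.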

[15] = NCI Yeast Anticancer Drug Screen. Data for the rad18 strain (AID 177); conditions: S. cerevisiae rad18 mutant growth inhibition, hits give high values
Procedure, shortened: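 Test articles were incubated with altered yeast defective in DNA damage repair. Results are given as inhibition of growth versus vehicle.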

[16] = at 5.0 µM (retest, dose inferred, filed as 0.5)
[17] = at 50.0 µM (retest, dose inferred, filed as 5.0)

Measured: growth inhibition

O=C(/C=C\c1ccc([N+](=O)[O-])o1)Nc1ccc(Cl)cc1
active: [1]; at 3.7 µM 96% | [1]; at 11.0 µM 98% | [1]; at 33.0 µM 98% | [1]; at 100.0 µM 97% | [2]; at 11.0 µM 97% | [2]; at 33.0 µM 98% | [2]; at 100.0 µM 98% | [3]; at 11.0 µM 83% | [3]; at 33.0 µM 91% | [3]; at 100.0 µM 84% | [4]; at 3.7 µM 82% | [4]; at 11.0 µM 97% | [4]; at 33.0 µM 97% | [4]; at 50.0 µM 90.1% | [4]; at 100.0 µM 96% | [5]; at 33.0 µM 91% | [5]; at 100.0 µM 95% | [6]; at 3.7 µM 70% | [6]; at 11.0 µM 91% | [6]; at 33.0 µM 94% | [6]; at 100.0 µM 96% | [7]; [17] 84% | [7]; at 50.0 µM 90% | [8]; at 11.0 µM 73% | [8]; at 33.0 µM 76% | [10]; at 11.0 µM 82% | [10]; at 33.0 µM 78% | [10]; at 100.0 µM 96% | [11]; at 3.7 µM 87% | [11]; at 11.0 µM 99% | [11]; at 33.0 µM 99% | [11]; at 100.0 µM 98% | [12]; at 11.0 µM 94% | [12]; at 33.0 µM 93% | [12]; at 100.0 µM 97% | [13]; at 1.2 µM 81% | [13]; at 3.7 µM 94% | [13]; at 11.0 µM 98% | [13]; at 33.0 µM 98% | [13]; at 100.0 µM 95% | [14]; [16] 88% | [14]; [17] 86% | [14]; at 50.0 µM 92.8% | [15]; at 1.2 µM 95% | [15]; at 3.7 µM 97% | [15]; at 11.0 µM 97% | [15]; at 33.0 µM 97% | [15]; at 100.0 µM 93%
inactive: [1]; at 1.2 µM 69% | [2]; at 1.2 µM 6% | [2]; at 3.7 µM 50% | [3]; at 1.2 µM 52% | [3]; at 3.7 µM 69% | [4]; at 1.2 µM 38% | [4]; [16] 24% | [4]; [17] 54% | [5]; at 1.2 µM 4% | [5]; at 3.7 µM 19% | [5]; [16] 23% | [5]; at 11.0 µM 63% | [5]; [17] 55% | [5]; at 50.0 µM 27.5% | [6]; at 1.2 µM 21% | [7]; [16] 63% | [8]; at 1.2 µM -4% | [8]; at 3.7 µM 30% | [8]; at 100.0 µM 61% | [9]; [16] 14% | [9]; [17] 31% | [9]; at 50.0 µM 35.1% | [10]; at 1.2 µM 0% | [10]; at 3.7 µM 24% | [10]; [16] 6% | [10]; [17] 42% | [10]; at 50.0 µM 10.4% | [11]; at 1.2 µM 28% | [12]; at 1.2 µM 1% | [12]; at 3.7 µM 46%
